# Laboratory results as given in the supplement of paper PMC6555819.
# Assays:
# Assay in all cases: PBM binding z-score (relative to random genomic background probes); higher = stronger binding; sequences stand for … in GC…GCGATTGACAGCGTAGAATGAAGG
# [1] = test system: RARb homodimer (NR concentration 270 nM)
# In short: (§1)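 Random background probes are the reference for binding z-scores. These scores derive from regression-normalized fluorescence on custom Agilent 4×180K protein-binding microarrays incubated 1 h with ligand-free nuclear receptor dimers. Binding was detected with antibodies against each partner (one per run).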
# [2] = test system: RARg:RXRa (NR concentration 270 nM, RXRa partner concentration 90 nM)
# In short: as §1
# [3] = test system: RARg homodimer (NR concentration 270 nM)
# In short: as §1
# [4] = test system: RXRa DBDmut IVT, anti-RXR (DBD mutation: RXRa K156A/R161A, NR concentration 90 nM)
# In short: as §1
# [5] = test system: RXRa homodimer (NR concentration 180 nM)
# In short: as §1
# [6] = test system: THRa:RXRa (NR concentration 90 nM, RXRa partner concentration 90 nM)
# In short: as §1
# [7] = test system: THRa homodimer (NR concentration 90 nM)
# In short: as §1
# [8] = test system: VDR homodimer (NR concentration 270 nM)
# In short: as §1
Sequence,PBM binding z-score [1],PBM binding z-score [2],PBM binding z-score [3],PBM binding z-score [4],PBM binding z-score [5],PBM binding z-score [6],PBM binding z-score [7],PBM binding z-score [8]
AGAATGAGGTAACCAAAGATCAGGGAAACGCTTG,-0.385,0.568,0.561,-0.346,0.827,2.05,0.539,-0.262
TCTGGTTGGTCAAAGGTCACACACTCGAAATGCG,4.94,7.36,6.25,1.79,8.3,4.07,2.65,3.34
TCATATAGGTAATACGGGTGAAAGTCGGCATCTA,0.258,0.35,0.383,1.33,0.921,0.697,0.103,0.0658
CAGACTGGGGCAGAAAGGTTACCATACCATCCGG,2.4,2.09,1.85,-0.43,1.98,1.29,-0.421,0.0589
CGAATTAGGTCAGAACAGGACAGTGAAGGATGAT,2.36,2.65,3.43,0.886,1.29,3.86,1.01,0.142
ATATGTACGTTAGCTGGGGTCATTCAGACTAGGC,3.2,3.67,2.5,2.23,5.37,4.01,3.2,5.16
AGTCAAAGCTCATCTAGGTAACGTAAGATATGCT,-0.617,0.0208,0.207,-0.43,0.198,0.467,-0.333,-0.256
CAGGCTAGGTCAGGGCCAGTATAGGAGGAACGTT,2.77,3.07,4.16,-0.54,1.45,1.95,0.49,0.035
CTGGAAAGGTCGTGCTCAGGTGAGTATACCAAAC,2.76,5.06,3.97,1.91,4.95,4.09,0.923,0.759
ACTATCAGTTGAGACGAGGGCAACCGATAGGTTG,1.12,0.732,0.78,0.39,0.625,2.59,0.179,0.822
CCGACTGGGGCAGAAAGGTTACGATACCATCCGG,2.38,1.96,1.37,-0.562,2.09,1.15,-0.229,-0.0227
ATCTCTAGGTAAAAGTTCAGTAAATCCCGAGGAT,2.41,1.83,1.94,0.937,1.61,1.38,0.269,2.01
AGAATGAGGTTATTAAGATCGGGGAATTGCGGTC,0.767,0.927,0.627,2.18,1.38,2.2,0.74,1.27
AGAATGAGGTTACCAAAGATCAGGGACACGCTTG,1.72,2.29,1.89,1.2,2.64,3.33,2.17,0.768
CAAACTAGGCCACAGAGGTCAAAGTCCGTGCGTA,4.87,5.71,4.91,2.16,6.16,3.95,1.62,4.03
TCATATAGTTAAATGCTAGGTGAAAGTCCGATCT,0.141,0.1,0.364,1.68,0.476,0.852,0.605,0.158
TCAGACAGGTGAAGGAAACTCAGGTACGCAGTCG,0.458,0.429,0.359,1.34,0.487,0.592,0.421,0.426
CTGACTGGGGCAGAAAGGTTACCATACCATCCGG,2.57,2.08,1.66,-0.154,1.88,1.34,-0.00368,0.339
GCGACTGGGGCATCAGCGGGTTACCATAACTTAA,0.625,0.738,0.196,-0.276,0.347,0.628,-0.267,-0.158
TCGAGTAGGTTATGGGCATTCAGAATGGCGTCGA,-0.0176,-0.0222,-0.106,-0.148,0.459,-0.261,-0.66,-0.437
CGAACTAGGCCAGAACAGGACAGTGAAGGATGAT,0.156,0.158,0.409,0.019,0.291,0.634,-0.576,-0.245
ACTAGCACGCCAAGTTTGGGTCACTCAAACAAAG,1.5,0.693,0.804,-0.276,0.756,2.02,0.988,-0.0889
TCTTGTAGAACAAGCAGGTTAAGAAAGCCTGAGT,0.0404,-0.0958,-0.255,0.567,0.349,0.0268,-0.349,-0.0601

Sequence,PBM binding z-score [1],PBM binding z-score [2],PBM binding z-score [3],PBM binding z-score [4],PBM binding z-score [5],PBM binding z-score [6],PBM binding z-score [7],PBM binding z-score [8]
GCTTACGGGTCAAAGGTTATAGGATGAATAGAAT,3.6,6.89,4.67,2.7,9.57,3.78,0.0155,1.65
ATATGTAGGTTTAGGGTCATTCAGGTTGGTTCGC,3.05,3.53,2.43,2.74,4.4,4.23,4.2,4.83
GCTGCTAGGTGAACTGATGGTCAGCTAAAGCTCG,0.715,0.956,0.47,-0.22,0.333,1.03,-0.574,-0.742
GCTATTAGTTGAGAGGGCAACCGAATGATTCTCG,1.14,0.913,1.01,0.884,0.882,0.555,-0.117,0.435
TGAATGCGGTTAAAGATCAGGGAACGTGGCGTCG,-0.707,-0.0436,-0.136,-0.853,0.338,-0.164,-0.454,-0.55
CGAACTAGGTCAAGGAAAGTGAATCTCCGCACGC,2.71,3.5,3.7,1.16,2.43,2.42,0.746,0.143
TCTAGTTGGTCACGGAGGTAACACACGACGGGTA,1.39,1.24,1.7,0.681,1.04,1.12,0.797,0.198
TGTTGTAGATCAACAGGAGGTTAAGAAAGATCGA,0.36,1.06,0.365,-0.89,0.741,0.863,-0.492,-0.0284
AGAACGAGGGCACGCTGAGTTGTTAGCAGAGTAG,1.16,1.85,2.11,1.95,1.55,1.73,-0.0744,1.29
TCTAGCAGTCCAGAGGGTCACTCAAGAGGTACGG,2.78,2.4,1.91,0.0371,2.54,1.79,0.000359,0.904
TCGAGTCGGTTACCAATGGGGCATTCAGCTTTCT,0.134,-0.35,-0.367,0.329,-0.284,-0.43,-0.423,-0.105
TCGTATAGGTAATACAGGTGAAAGTCGGCATCTA,0.603,0.62,0.295,1.08,0.949,1.15,0.259,0.57
TATCGGAGGACACGAAGGTCAGAGCTTTCCAGAG,3.47,3.17,3.73,0.00455,1.79,2.88,0.977,1.46
TCTAGTTGGTCACGGAGGTCACACAGGACGGGTA,4.25,4.69,4.9,0.898,4.86,3.75,2.62,3.06
ATCTCTAGGTAACCAAGTCCAGTGAATGCCGAAC,0.289,0.196,0.238,0.275,0.184,0.825,0.807,0.463
TCTAGCAAGCCAGAGGGTCACTCAAGAGGTACGG,2.11,1.94,1.39,-0.198,2.18,1.43,-0.484,0.431
CCTGCTAGGTCAATGGTTAGCTAAAGCAGCTCGC,2.6,3.3,3.9,1.65,1.78,2.11,0.48,-0.158
CCGACTGGGGCATAAGGTTACGATAAGCCAGCCC,1.67,1.92,1.18,-0.47,1.45,1.98,0.985,-0.0834
CCTAGCAGGCAAGGGTCACTCAAGCATTTCGCTT,3.46,4.12,3.63,0.602,4.6,2.36,-0.309,0.817
ATCGAAAGGTCGTGAGGTGAGCATACAGAAAGGC,3.19,4.58,4.26,1.12,5.3,3.45,1.68,0.917
TCGAGTAGGTTACAAATGGGGCATTCAGCTTTCT,0.369,0.68,0.323,0.884,0.39,0.1,-0.394,-0.133
TCATATAGGTAGATGCTAGGTGAAAGTCCGATCT,0.362,0.127,0.207,1.14,0.611,0.969,0.547,0.276
CCAACTGGGGCATAAGGTTACCATAAGCCAGCCC,1.68,1.52,1.12,-0.33,1.24,1.97,1.29,0.0835

Sequence,PBM binding z-score [1],PBM binding z-score [2],PBM binding z-score [3],PBM binding z-score [4],PBM binding z-score [5],PBM binding z-score [6],PBM binding z-score [7],PBM binding z-score [8]
GGAACGAGGGCAAAGTTTATAGCATCTGTCGACG,1.8,2.31,2.04,2.61,2.22,1.63,-0.279,2.22
CCTCGGAGGACAGAAGGTCCGAGCTGTCCGCTTT,-0.0245,-0.392,-0.0646,0.0399,-1.02,-0.359,-0.311,0.0219
CCAGACACGTGAGAAGGTAACTCAGCCTCGATTA,-0.118,0.0186,0.206,0.268,0.0109,-0.00448,-0.0296,0.0283
CTCGAACGGTCGGTTGAGGTGAGTATACGGATAA,0.411,0.215,0.464,-0.356,-0.11,3.27,0.822,-0.341
TTACCAAGGTGATCTGAGGTCGTTGATCCAACTC,1.63,0.881,0.757,0.903,1.37,4.77,2.67,2.96
ATATGTAGGTTATCGGGTCCTTCAGTTTGCGCAT,0.87,0.677,0.506,0.751,0.855,0.708,0.719,1.51
ATTTCTAGGTAAAAGTTCAGTGAATCCCGAGGAT,2.3,2.15,2.03,1.21,1.88,1.64,0.543,2.1
GCTAGTTGGTCAGTAAAAGGTCTCACACCGGTCG,1.45,0.572,0.449,-0.133,0.172,0.0932,0.0808,-0.174
GCGTATAGGTAATACAAGGTGAAAGTCCGATTGT,0.95,0.423,0.499,0.141,0.647,4.35,1.03,0.00145
TGTATTAGTTGAAGGGCAACCGACGAGTCCGTTT,1.63,0.727,1.06,0.401,0.406,0.237,0.213,1.55
ATCGAAAGGTCGTTAGGTGAGTATACAGAAAGGC,2.59,3.91,3.44,2.2,3.98,2.51,0.793,1.84
ACAGACACGTGAGTGAAGGTAACTCAGCTGGACG,-0.372,-0.114,0.0531,-0.182,0.149,-0.478,-0.846,-0.417
CCTACTGGGCCATTCAGAGGTCATGGATCATATG,4.22,4.63,3.45,0.21,4.21,3.64,1.55,2.09
GATACAGGGTCAGCTAGAGGCCAGAGAATGGAAA,3.39,6.83,5.12,1.73,4.78,3.35,0.483,0.71
CCTATTAGTTGACCATAAGGTCAACCGAAGCTCG,4.8,4.83,4.07,1.77,4.39,4.27,5.15,3.25
TCATATTGGTAAATGCTAGGTGAAAGTCCGATCT,0.619,0.03,0.0161,1.7,0.255,0.808,0.878,0.578
CCTTGCAGGCCAGGGTCACTCAAGCATTTCGCTT,2.93,3.21,2.83,0.484,3.43,2.76,1.07,1.18
TAGCCTAGGTCAATGGGCCAGTATAGTACGCATC,3.07,3.64,4.52,0.537,2.12,2.16,0.256,0.391
TAGCCCAGGTCATGCGGGCCAGTATAGTGTCGGC,2.94,4.07,3.99,1.22,3.45,3.85,2.4,1.49
TAGCCTAGGTCATTCGGGGGCCAGTATAGAAAGC,3.39,6.55,5.25,2.13,3.58,4.17,1.48,2.32
CCTCGGAGGACAACAGGAAGTCAGAGCTGCCAGA,0.0796,0.396,1.06,0.139,-0.479,0.205,-0.14,-0.542
TCGAGTCGGTTAGGGGCATTCAGAATGGCGTCGA,0.345,-0.19,-0.321,0.196,0.0404,1.38,-0.39,1.12
